In the library only some 2.6% were active in any assay of this set; here they are far more common.
PABP polyA inh: blocks human PABP binding to poly(A) RNA; fluorescence polarization; calls only at 35 µM; hit rate 1% among 290,000; AID 2014;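 further: calls also rest on retests at 20 µM and on dose response follow-up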
Target sequence (P11940 whole entry, looked up): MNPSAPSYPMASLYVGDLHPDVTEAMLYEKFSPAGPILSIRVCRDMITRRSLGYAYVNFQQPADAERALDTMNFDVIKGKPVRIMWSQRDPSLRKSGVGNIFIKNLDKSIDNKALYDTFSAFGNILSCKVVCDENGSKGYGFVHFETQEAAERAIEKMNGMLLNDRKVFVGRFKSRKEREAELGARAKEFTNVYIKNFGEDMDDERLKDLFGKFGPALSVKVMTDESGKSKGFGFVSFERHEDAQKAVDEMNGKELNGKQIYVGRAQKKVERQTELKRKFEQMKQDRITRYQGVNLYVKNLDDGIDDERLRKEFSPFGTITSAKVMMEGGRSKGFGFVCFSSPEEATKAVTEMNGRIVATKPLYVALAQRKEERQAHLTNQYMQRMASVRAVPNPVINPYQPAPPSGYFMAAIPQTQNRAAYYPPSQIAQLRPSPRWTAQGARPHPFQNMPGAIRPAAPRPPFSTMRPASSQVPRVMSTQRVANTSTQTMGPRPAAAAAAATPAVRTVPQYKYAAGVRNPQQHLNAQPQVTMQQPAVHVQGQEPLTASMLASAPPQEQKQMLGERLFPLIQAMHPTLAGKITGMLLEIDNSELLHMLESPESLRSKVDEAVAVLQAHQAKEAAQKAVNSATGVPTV
PHOSPHO1 inh: inhibitors of human PHOSPHO1 phosphatase | Q8TCT1 | recombinant PHOSPHO1, absorbance phosphatase assay | inhibition, % at 13.3 µM | hit rate 1.1% among 290,000 | AID 1565; in the data active means inhibition above about 60%
A3A deaminase: human APOBEC3A DNA deaminase inhibition; P31941; recombinant A3A, FAM/TAMRA ssDNA deamination fluorescence; inhibition, % at 20 µM; hit rate 0.41% among 330,000; AID 493011;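 active means at least 40% inhibition at 20 µM here, with at most 30% in a related deaminase screen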;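 further: plate controls were A3A with DMSO for no effect and wells lacking A3A enzyme for full effect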
A3G deaminase: APOBEC3G (human) deaminase inhibition; recombinant A3G, ssDNA deamination FAM/TAMRA fluorescence; Q9HC16; AID 493012; inhibition, % at 20 µM; hit rate 0.28% among 330,000;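 active means inhibition of at least 40% at 20 µM, with no more than 30% in the related APOBEC3A deaminase screen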;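 further: plate controls were DMSO wells with A3G for no effect and wells lacking A3G enzyme for full effect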
eIF4H inh: inhibitors of RNA binding by human eIF4H. Q15056. eIF4H fluorescence polarization binding assay. inhibition, % at 35 µM. hit rate 0.94% among 290,000. AID 2012;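 further: calls also rest on retests at 20 µM and on dose response follow-up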
MLLE-PAM2 inh: inhibitors of microRNA-mediated deadenylation, human PABP1 MLLE binding. P11940. GST-MLLE / FITC-PAM2 fluorescence polarization. hit rate 0.36% among 360,000. inhibition, % at 20 µM. AID 588489; in the data active means inhibition above about 35%, passing the limit was not always enough;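 further: plate controls were DMSO wells with GST-MLLE for no effect and wells lacking GST-MLLE protein for full effect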
APOBEC3A confirm: confirmation of human APOBEC3A DNA deaminase inhibitors; hit rate 63% among 1,400; AID 493151; inhibition, % at 20 µM; shares compounds with A3A deaminase; recombinant A3A, ssDNA deaminase UDG fluorescence assay;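 active means inhibition reaching a set limit, 80% of the first screen's cutoff, at 20 µM in any replicate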;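 further: plate controls were DMSO wells with A3A for no effect and wells lacking A3A enzyme for full effect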
UDG A3A counter: UDG inhibition in APOBEC3A counter-screen | shares compounds with A3A deaminase | UDG counterscreen, FAM/TAMRA uracil oligo fluorescence | inhibition, % at 20 µM | 1,000 tested, under 10 active
* marks the source's active call; other numbers are inactive results; i = inactive; ? = inconclusive; . = no result given; + = active, no number. Unless noted, how the calls were made is not given here.

SMILES	PABP polyA inh	PHOSPHO1 inh	A3A deaminase	A3G deaminase	eIF4H inh	MLLE-PAM2 inh	others
CCN1C(=O)/C(=C\c2ccc([N+](=O)[O-])s2)C(=O)NC1=S	+	27.6	.	.	52.0*	.
Cc1ccc2cc(C=C(C#N)C#N)c(Cl)nc2c1	i	0.7	-4.5	-10.4	?	53.0*
COc1cc(/C=C2\C(=O)NC(=O)N(c3ccccc3)C2=O)c([N+](=O)[O-])cc1OC	i	46.4	.	.	31.2	49.4*
CCOc1ccc(N=C2SCCCN2C)cc1	i	-8.1	40.3*	17.7	-2.8	-121.4	APOBEC3A confirm=65.7*;UDG A3A counter=-3.0
CC(C)c1ccc(N2C(=O)NC(=O)/C(=C/c3cnc(-c4ccccc4)nc3)C2=O)cc1	+	-25.7	4.3	-3.7	54.3	7.2
C=C1C(=O)[C@@]23C[C@H]4[C@@H]5[C@@]6(C)CCC[C@@]57[C@@H]2[C@@H](O)[C@@H]1C[C@H]3[C@H]7N4C6	.	.	-1.2	-5.2	.	-13.9
Cc1nn(Cc2ccccc2)c(C)c1C(=O)OCC(=O)NC1CCS(=O)(=O)C1 (stereo not drawn)	i	8.8	-1.9	-5.3	-0.2	10.3
COc1ccc(OC)c(N2C(=O)/C(=C/c3ccco3)C(=O)NC2=S)c1	+	-11.2	99.3	87.8	62.7*	.
COc1ccc(OC)c(N2C(=O)NC(=O)/C(=C/c3ccc([N+](=O)[O-])s3)C2=O)c1	i	4.1	24.4	13.5	45.3	13.8
C[n+]1c2ccccc2nc2ccc(NCCO)cc21	+	15.6	8.4	15.2	46.4	29.3
CNc1ccc2nc3ccccc3[n+](C)c2c1	?	24.1	12.1	13.5	?	86.4*
COc1ccc(N2C(=O)/C(=C/c3cc(C)n(-c4ccc(C)cn4)c3C)C(=O)NC2=S)c(OC)c1	+	47.7	2.6	5.9	73.9	-4.7
Cc1ccc(/C=C2/C(=O)NC(=O)N(Cc3ccc(F)cc3)C2=O)o1	i	12.9	-2.9	-1.8	38.7	.
Cc1cccc(N2C(=O)NC(=O)/C(=C/c3ccc([N+](=O)[O-])o3)C2=O)c1	+	33.3	.	.	79.6*	.
Cc1cccc(N2C(=O)NC(=O)/C(=C\C=C\c3ccco3)C2=O)c1	?	-29.1	59.5	60.7	?	-84.7
CCC1(C(=O)c2ccc(C)cc2)C2c3ccccc3OC(=O)C21C(=O)O (stereo not drawn)	i	11.7	-4.2	-6.8	-2.7	3.5
Cc1cc(C=C2C(=O)N(C)C(=S)N(C)C2=O)c(C)n1C1CCCCC1	i	64.7*	1.9	-3.6	57.4	-58.6
CCN1CCN(c2cc(N3CCCC3)c([N+](=O)[O-])cc2F)CC1	i	-9.7	-2.8	-4.1	4.7	-3.7
O=c1c2ccccc2nc(-c2ccco2)n1-c1ccncc1	i	14.4	-4.1	-7.9	-6.2	7.8
CC(C)(C)c1ccc(C(=O)C2CCCN(Cc3ccon3)C2)cc1 (stereo not drawn)	i	36.8	-1.5	1.7	-5.6	8.1
CCN(CCO)c1ccc(N=Cc2c(O)n(C)c(=S)[nH]c2=O)cc1	i	-5.6	-2.5	1.3	39.9	-73.9
O=C1NC(=S)N(c2ccc(F)cc2)C(=O)/C1=C/c1ccco1	i	-28.7	95.5	89.9	49.8	.
Cc1ccc(/C=C2\C(=O)NC(=O)N(CCc3ccc(F)cc3)C2=O)o1	+	-17.3	-0.2	-3.9	?	-46.4
CN(C)c1ccc(/C=C2/C(=O)NC(=O)N(CCc3ccc(F)cc3)C2=O)cc1	i	-13.2	0.6	-3.1	?	-96.8
COc1cc(/C=C2\C(=O)NC(=O)N(c3ccccc3)C2=O)cc(OC)c1O	i	21.7	-0.3	-5.8	114.0	17.6
SMILES	PABP polyA inh	PHOSPHO1 inh	A3A deaminase	A3G deaminase	eIF4H inh	MLLE-PAM2 inh	others
CC1Oc2cc3c(-c4c(O)cc(O)c5c(O)c6c(cc45)OC(C)C(C)C6=O)c(O)cc(O)c3c(O)c2C(=O)C1C (stereo not drawn)	+	16.6	14.1	9.4	90.2*	16.1
COc1cc(N2CCOCC2)ccc1C=C1C(=O)NC(=O)NC1=O	+	-8.8	0.1	-3.4	69.4*	1.5
CC(C)(C)c1ccc(C(=O)C2CCCN(C3CCC3)C2)cc1 (stereo not drawn)	i	60.1*	2.0	-5.9	0.0	-14.9
OC(CNC1CCCCC1)C(F)(F)F (stereo not drawn)	?	-35.4	2.6	13.9	?	1.3
CC(C)(C)N1C(=O)NC(=O)/C(=C\c2ccc3c(c2)CCN3CCCCl)C1=O	+	22.5	-0.1	-2.9	80.2	-142.5
Cc1nc2ccccc2c(=O)n1-c1cccc([N+](=O)[O-])c1	i	-34.8	-1.9	-2.2	-6.6	-0.2
CS(=O)(=O)c1ccc(C2=C(CNC(=O)c3ccncc3)[C@H]3CC[C@@H](C2)N3CCOc2ccccc2)cc1	.	.	.	.	.	8.8
CCC(C)(O)C(=O)OC1C(=O)OC2CC3C(C)=CC(O)C(O)C3(C)C3C4(O)OCC23C1C(C)C4O (stereo not drawn)	.	.	.	.	.	-0.3
Cc1cccc(NC(=O)N2CCCC2)c1	i	61.8*	-4.7	-5.1	1.3	-3.3
Cn1c(O)c(C(=O)c2ccccc2)c(=O)n(C)c1=O	+	6.3	-2.7	-2.8	55.8*	6.5
O=C(Cn1ccc2ccccc2c1=O)NCC(=O)N1CCC2(CC1)OCCO2	i	20.4	-2.8	-9.2	-2.1	8.3
Cn1c(O)c(C(=O)c2ccccc2F)c(=O)n(C)c1=O	i	45.0	-5.6	-5.9	6.4	12.9
CN(C)C1C(=O)C(C(N)=O)=C(O)C2(O)C(=O)C3=C(O)c4c(O)cccc4C(C)(O)C3C(O)C12 (stereo not drawn)	+	-5.6	88.3	62.2	98.9*	20.6
COC(=O)C1=C(c2ccc(F)cc2F)C[C@@H]2CC[C@H]1N2C(=O)NCc1ccco1	.	.	1.0	-3.6	.	1.2
CN(C)c1ccc(/C=C2\C(=O)NC(=O)N(Cc3ccc(F)cc3)C2=O)cc1	+	12.9	-3.8	-12.0	?	-65.4
C=CCN1C(=O)/C(=C/c2ccc(Br)s2)C(=O)NC1=S	i	-2.4	46.0*	26.4	19.8	-66.2	APOBEC3A confirm=28.6
C[N+](C)(C)CCc1ccc(O)cc1	+	-16.2	65.3*	24.8	?	-120.7	APOBEC3A confirm=77.5*;UDG A3A counter=3.1
CSc1ncc(/C=C2/C(=O)NC(=O)N(c3ccc(C(C)C)cc3)C2=O)cn1	i	-4.0	4.6	-7.5	3.4	13.8
O=c1c2ccccc2[se]n1-c1ccccc1	i	89.2*	43.3	91.2	-2.2	37.3*
Cc1ccc(/C=C2\C(=O)NC(=S)N(c3cccc(F)c3)C2=O)o1	+	-16.4	26.6	13.8	71.5	-43.1

Screening data deposited in PubChem by Sanford-Burnham Center for Chemical Genomics.
